Consider eight compounds from PubChem BioAssay (NCATS).

A short description of test [1]: Cell Viability - BJ (AID 421; calls by dose curve;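 also: potency is read from the fitted curve at half-maximal effect; cells exposed to compound for 40 hours at 37 °C before readout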). Particulars: BJ fibroblast viability, qHTS. The method in brief:
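Normal human BJ foreskin fibroblasts, 1500/well in complete medium, treated 40 hr at 37 °C. Cellular ATP by CellTiter-Glo luminescence; normalized to DMSO and 100 uM tamoxifen, AC50 from Hill fit.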
(In general: Quantitative high-throughput screening tests each substance at several concentrations.)

Test [2] in a line: Cell Viability - HepG2 (AID 433; calls by dose curve;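 also: potency is read from the fitted curve at half-maximal effect; cells exposed to compound for 40 hours; potency for ATP loss meaning cytotoxicity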). Particulars: qHTS. The method in brief: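 Cytotoxicity read as ATP loss (CellTiter-Glo luminescence) after 40 hr compound exposure of HepG2, 1500 cells/well, 37 °C. AC50 by Hill equation; 0% set by DMSO, 100% inhibition by 100 uM tamoxifen.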
Test [3] can be described thus: Cell Viability - Mesenchymal (AID 546).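 Also: cells exposed to compound for 40 hours before reading.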 The note with it: mesenchymal cells viability, qHTS; activity change, negative = cytotoxicity: at 91.7 µM (top of the series). The gist of the method:
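Normal human renal glomerulus-derived kidney mesenchymal cells, 1000 per well in complete medium, were treated with compounds for 40 hr at 37 °C. Viability was read as intracellular ATP by CellTiter-Glo luminescence; AC50 values came from Hill-equation fits of qHTS concentration-response data.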

The nature of test [4]: Cellular Toxicity (caspase-3) Jurkat (AID 655).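 Also: cells exposed to compound for 16 h at 37 °C before reading.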 Also: potency is read from the fitted curve at half-maximal effect. The note with it: Jurkat caspase-3 activation, luminescence; caspase-3 activation: at 92.2 µM (top of the series), DMSO = 0%, tamoxifen = 100%. The gist of the method:
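Luminescent Caspase-Glo 3/7 read-out (20 min, room temperature) after 16 h compound treatment at 37 C of 5000 Jurkat cells per well. AC50 derived by Hill-equation fitting, scaled between DMSO basal and 100 uM tamoxifen stimulation.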

Test [5] can be described thus: Cell Viability - LYMP2-003 (AID 965).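 Also: cells exposed to compounds for 24 h before reading; nearly all actives have a fitted effect of over 50% in size.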 Also: potency is read from the fitted curve at half-maximal effect.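 As to activity change, negative = cytotoxicity: 0% = DMSO only and full effect = 92 µM tetraoctylammonium bromide.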 Particulars: LYMP2-003 lymphoblastoid cell viability; series mostly up to 92.2 µM. The gist of the method: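 CellTiter-Glo luminescence quantified ATP loss after 24 h compound treatment of LYMP2-003 lymphoblastoid cells at 37 C. Titration series were fitted with the standard Hill equation to give AC50.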
Test [6] is described as follows: Cell Viability - LYMP2-011 (AID 969).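 Also: cells exposed to compound for 24 hours; nearly all actives have a fitted effect of over 60% in size.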 Also: potency is read from the fitted curve at half-maximal effect. Particulars: LYMP2-011 lymphoblastoid cells viability; series mostly up to 92.2 µM. The method in brief: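 2500 cells/well, 5 hr 37 C; compound added, 24 hr 37 C; CellTiter-Glo 30 min RT; luminescence. qHTS concentration-response, Hill-equation AC50. Tetraoctylammonium bromide positive control.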
Test [7] in a line: Cell Viability - LYMP2-021 (AID 974).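 Also: compound exposure lasts 24 hours at 37 °C; nearly all actives have a fitted effect of over 55% in size.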 Also: potency is read from the fitted curve at half-maximal effect. As to activity change, negative = cytotoxicity: % is scaled to controls: 0 for no effect and ±100 for the full control effect. The note with it: LYMP2-021 lymphoblastoid cells viability; series mostly up to 92.2 µM. The gist of the method: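 Plate 2500 lymphoblastoid cells per well and incubate 5 hr at 37 C. Add compounds over a concentration range and incubate 24 hr at 37 C. Add CellTiter-Glo, wait 30 min at room temperature, read luminescence.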
Test [8] in a line: Cell Viability - LYMP2-023 (AID 975).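 Also: cells exposed to compound for 24 hours at 37 °C; nearly all actives have a fitted effect of over 55% in size.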 Also: potency is read from the fitted curve at half-maximal effect.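 As to activity change, negative = cytotoxicity: cellular ATP measured by luciferase luminescence as viability proxy; plate controls were DMSO only for no effect and 92 µM tetraoctylammonium bromide control for full effect.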 The note with it: LYMP2-023 lymphoblastoid cell viability; series mostly up to 92.2 µM. The method in brief: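 2500 cells/well, 5 hr 37 C; cpd 24 hr 37 C; CellTiter-Glo, 30 min RT; luminescence. qHTS conc-response, Hill fit -> AC50. Pos ctrl tetraoctylammonium bromide.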
Test [9] in a line: Cell Viability - LYMP2-025 (AID 976).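 Also: plate controls were DMSO only for no effect and tetraoctylammonium bromide control for full effect.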 The note with it: LYMP2-025 lymphoblastoid cell viability; series mostly up to 92.2 µM. The method in brief:
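Seed 2500 LYMP2-025 cells/well; 5 hr at 37 C; add compound; 24 hr at 37 C; add CellTiter-Glo; 30 min RT; read luminescence. AC50 from Hill-modelled concentration-response.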

A short description of test [10]: Cell Viability - LYMP2-002 (AID 977).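 Also: plate controls were DMSO only for no effect and 92 µM tetraoctylammonium bromide for full effect.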 Particulars: LYMP2-002 lymphoblastoid cell viability, qHTS; series mostly up to 92.2 µM. The method in brief:
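Luminescent ATP readout (CellTiter-Glo, 30 min room temperature) after 24 h compound exposure at 37 C of a human lymphoblastoid line, 2500 cells/well. AC50 values derived by standard Hill fitting of qHTS concentration-response data.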

Test [11] in a line: Cell Viability - LYMP2-008 (AID 980). Also: nearly all actives have a fitted effect of over 60% in size. Also: potency is read from the fitted curve at half-maximal effect. As to activity change, negative = cytotoxicity: % is scaled to controls: 0 for no effect and ±100 for the full control effect. The note with it: LYMP2-008 lymphoblastoid cell viability, qHTS; series mostly up to 92.2 µM. The method in brief: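 qHTS, human lymphoblastoid line, 2500 cells/well; 5 hr preincubation, 24 hr compound, 37 C. CellTiter-Glo ATP luminescence. AC50 via Hill equation. Tetraoctylammonium bromide positive control.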
Test [12] can be described thus: Cell Viability - LYMP2-014 (AID 983). Also: nearly all actives have a fitted effect of over 50% in size. Also: potency is read from the fitted curve at half-maximal effect.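 As to activity change, negative = cytotoxicity: plate controls were DMSO only for no effect and 92 µM tetraoctylammonium bromide for full effect.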 Particulars: LYMP2-014 lymphoblastoid cells, viability qHTS; series mostly up to 92.2 µM. The method in brief:
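Luminescent ATP signal (CellTiter-Glo, 30 min at room temperature) serves as the viability read-out after 24 hr compound exposure at 37 C. Cells were seeded at 2500 per well and settled 5 hr beforehand.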

Test [13] can be described thus: Cell Viability - LYMP2-016 (AID 984).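 Also: cells exposed to compound for 24 hours at 37 °C; % is scaled to controls: 0 for no effect and ±100 for the full control effect; nearly all actives have a fitted effect of over 55% in size.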 Particulars: LYMP2-016 lymphoblastoid cell viability, qHTS; series mostly up to 92.2 µM. The method in brief:
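Cytotoxicity was scored by luminescent ATP content (CellTiter-Glo) after 24 h compound exposure at 37 C of a human lymphoblastoid line at 2500 cells/well. Concentration-response data were fitted to the Hill equation for AC50.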

A short description of test [14]: Cell Viability - LYMP2-018 (AID 985). Also: nearly all actives have a fitted effect of over 50% in size. Also: potency is read from the fitted curve at half-maximal effect.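 As to activity change, negative = cytotoxicity: plate controls were DMSO only for no effect and tetraoctylammonium bromide at 92 µM for full effect.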 Particulars: LYMP2-018 lymphoblastoid cells, viability (qHTS); series mostly up to 92.2 µM. The method in brief:
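Luminescent ATP signal (CellTiter-Glo, read after 30 min at room temperature) reports viable cells after 24 hr compound treatment at 37 C. Concentration-response data were fitted to the standard Hill equation for AC50.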

A short description of test [15]: Cell Viability - LYMP2-022 (AID 987). Also: nearly all actives have a fitted effect of over 55% in size. Also: potency is read from the fitted curve at half-maximal effect. The note with it: LYMP2-022 lymphoblastoid cell viability; series mostly up to 92.2 µM. The gist of the method: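 qHTS: human lymphoblastoid cells 2500/well; 5 hr 37 C; cpd added; 24 hr 37 C; CellTiter-Glo, 30 min RT; luminescence. AC50 via Hill fit; tetraoctylammonium bromide positive ctrl.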
The nature of test [16]: Cell Viability - LYMP2-026 (AID 989). Also: % is scaled to controls: 0 for no effect and ±100 for the full control effect; nearly all actives have a fitted effect of over 50% in size. Particulars: LYMP2-026 lymphoblastoid cell viability, qHTS; series mostly up to 92.2 µM. The gist of the method: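 Luminescent ATP signal (CellTiter-Glo, 30 min room temperature) measures viable lymphoblastoid cells after 24 hr compound treatment at 37 C. Decreased ATP reflects acute toxicity; AC50 values come from Hill-equation modeling.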

Test [17] in a line: qHTS assay for small molecule antagonists of retinoid X receptor alpha signaling (AID 588546; active = well fitted inhibition curve with a large enough effect in the signal ratio, with a control signal flat, not every such curve was filed as active; the % refers to the signal ratio;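 also: cells stimulated with 9-cis-retinoic acid as agonist; % is scaled to controls: 0 for no effect and ±100 for the full control effect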). Particulars: HEK293T RXRa-UAS-bla, beta-lactamase ratio, antagonist mode; measured here: W530 green channel, cytotoxicity proxy. The gist of the method:
(§1)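 Beta-lactamase reporter inhibition, read as CCF4 fluorescence ratio (ex 405, em 460/530 nm) after 2 h at RT. HEK293T UAS-bla cells, 2500/well, were stimulated with 9-cis-RA at 500 or 100 nM final alongside test compound for 18 h at 37 C.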

Test [18] addresses Retinoic acid receptor RXR-alpha (Homo sapiens) (UniProt P19793). Described as above. Particulars: HEK293T RXRa-UAS-bla, beta-lactamase ratio, antagonist mode. The method in brief:
as §1

Test [19] is described as follows: qHTS assay for environmental chemicals that activate the Aryl hydrocarbon Receptor (AhR) signaling pathway (AID 651777). Also: % of control where 0% means no effect; nearly all actives have a fitted effect of over 15% in size. The note with it: 1A2-DRE human hepatoma cells, luciferase, 24 h; activation: stronger effect = higher value. The method in brief: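 Stable CYP1A2 promoter/DRE-luciferase human hepatoma line treated 24 hr; One-Glo luminescence, 30 min RT.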
The nature of test [20]: Cell Viability - LYMP2-024 (AID 988). Also: nearly all actives have a fitted effect of over 60% in size. Also: potency is read from the fitted curve at half-maximal effect.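 As to activity change, negative = cytotoxicity: plate controls were DMSO only for no effect and 92 µM tetraoctylammonium bromide for full effect.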 The note with it: LYMP2-024 lymphoblastoid cell viability; series mostly up to 92.2 µM. The method in brief:
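Steps: seed 2500 cells/well, 5 hr 37 C; add compound, 24 hr 37 C; add CellTiter-Glo, 30 min room temperature; read luminescence. AC50 derived by Hill modelling of concentration-dependent ATP loss.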

Values joined by “and” are separate entries in the source; they are usually repeats but may differ in a detail not shown here. Equal values may be shown once. Records with an inconclusive call do not appear. Active and inactive are the calls of the source. Unless noted, calls follow the shape of the dose curve; as a rule, active = well fitted curve in the direction sought with a large enough effect; inconclusive = small, poorly fitted or top-dose-only effect, or another doubt; inactive = no such curve, though single readings can be large; an effect the other way counts as inactive or inconclusive. Bounds are passed on as bounds.

Sequence of Retinoic acid receptor RXR-alpha (Homo sapiens) (P19793 whole entry, looked up): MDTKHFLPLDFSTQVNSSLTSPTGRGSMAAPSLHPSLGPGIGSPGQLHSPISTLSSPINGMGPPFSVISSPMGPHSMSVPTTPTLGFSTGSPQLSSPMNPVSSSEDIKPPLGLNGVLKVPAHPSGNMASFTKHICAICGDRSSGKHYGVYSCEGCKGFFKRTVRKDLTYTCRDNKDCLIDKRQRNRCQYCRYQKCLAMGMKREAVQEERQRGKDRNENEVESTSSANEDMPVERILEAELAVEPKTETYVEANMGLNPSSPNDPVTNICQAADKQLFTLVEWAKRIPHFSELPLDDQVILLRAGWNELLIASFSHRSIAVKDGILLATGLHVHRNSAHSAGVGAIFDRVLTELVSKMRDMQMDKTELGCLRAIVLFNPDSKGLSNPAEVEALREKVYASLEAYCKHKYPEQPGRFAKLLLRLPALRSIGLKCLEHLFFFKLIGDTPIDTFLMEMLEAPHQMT

Turning to `CC(=O)CC(=O)Nc1ccccc1`, the Potency in [1] and in [2] was > 92 µM (inactive) in each case. Further, the Potency entry in [3], in [4], in [5], in test [6], in [7] and in test [8] was “inactive” throughout. Further, the Potency entry in [9], in test [10], in [11], in [12], in test [13] and in test [14] was “inactive” throughout. Moreover, the Potency result in test [15] and in test [16] was “inactive” throughout. For the same compound, the max response in [17] is 10.1% and 20.6%; in test [18], -1.7% (inactive) and -15.3% (inactive). Moreover, in test [19], the activation is 1.24% (inactive) and 1.64% (inactive).

On to `C=C1CC[C@H](O)C/C1=C/C=C1\CCC[C@]2(C)[C@@H]([C@H](C)CCCC(C)C)CC[C@@H]12`, for which the Potency in test [1] was 61.2 µM (active); in test [2], > 92 µM (inactive); in [4], 31.6 µM (active); in [5], 39.8 µM (active); in test [6] it was 50.1 µM (active); in [7] it was 39.8 µM (active). Besides, the Potency was 50.1 µM (active) in test [8]; 50.1 µM (active) in test [11]; 50.1 µM (active) in test [12]; 39.8 µM (active) in test [14]; 31.6 µM (active) in test [15]; 39.8 µM (active) in test [20]. The activity change, negative = cytotoxicity in test [3] is -102% (active). Besides, the activation in [19] is 5.81% (inactive).

As to `c1ccc2c(c1)ccc1ccccc12`, the Potency in test [1] and in test [2] was > 92 µM (inactive) throughout. Besides, the Potency result in test [3], in test [4], in test [5], in [6], in test [7] and in [8] was “inactive” throughout. In addition, the Potency result in test [9], in [10], in test [11], in [12], in test [13] and in [14] was “inactive” each time. Also, the Potency entry in [15], in test [20] and in test [16] was “inactive” in each case. The max response is -0.251% in [17] and 9.87% (inactive) in [18]. Moreover, the activation in test [19] was 0.646% (inactive) and 0.0503% (inactive).

Take `Nc1cc(C(=O)O)c(O)c(S(=O)(=O)O)c1`: the Potency in [1] and in [2] was > 92 µM (inactive) throughout. Besides, the Potency result in test [3], in test [4], in test [5], in [6], in [7] and in [8] was “inactive” throughout. Moreover, the Potency entry in test [9], in test [10], in test [11], in test [12], in test [13] and in test [14] was “inactive” in each case. The Potency result in test [15], in test [20] and in test [16] was “inactive” each time. Also, the values for the max response in test [17] and in [18] were 12.7% and 3.86% (inactive), respectively. The activation in test [19] was -2.49% (inactive).

Consider `CCN(CC)c1ccc2c(C)cc(=O)oc2c1`, for which the Potency in [1] and in test [2] was > 92 µM (inactive) in each case. The Potency entry in test [3], in test [4], in test [5], in test [6], in [7] and in test [8] was “inactive” in each case. The Potency result in test [9], in [10], in [11], in [12], in test [13] and in test [14] was “inactive” in each case. For the same compound, the Potency entry in test [15], in test [20] and in test [16] was “inactive” in each case. In addition, the activation in test [19] was 6.67% (inactive).

For `Oc1cc(Cl)cc(Cl)c1Cl`, the Potency in test [1] and in [2] was > 92 µM (inactive) each time. Also, the Potency result in test [3], in test [4], in test [5], in [6], in test [8] and in test [9] was “inactive” in each case. For the same compound, the Potency result in test [10], in [11], in test [12], in [13], in test [14] and in test [15] was “inactive” throughout. In [16], the Potency entry is “inactive”. Further, the activation in test [19] was 2.22% (inactive).

For the compound `c1ccc(Nc2cccc3ccccc23)cc1`, the Potency in test [1] and in test [2] was > 92 µM (inactive) in each case. The Potency result in test [3], in test [4], in test [5], in [6], in test [7] and in test [8] was “inactive” each time. Besides, the Potency entry in [9], in test [10], in test [11], in test [12], in test [13] and in [14] was “inactive” each time. The Potency entry in test [15], in [20] and in [16] was “inactive” each time. Also, the values for the max response in test [17] and in [18] were 1.85% and -23.3% (inactive), respectively.

Consider `NC(=O)Nc1nc2ccccc2[nH]1`, for which the Potency in [1] and in test [2] was > 92 µM (inactive) in each case. The Potency result in test [3], in [4], in [5], in test [6], in [7] and in test [8] was “inactive” in each case. The Potency result in test [9], in test [10], in test [11], in test [12], in test [13] and in [14] was “inactive” each time. The Potency entry in test [15], in test [20] and in test [16] was “inactive” throughout. In addition, the values for the max response in test [17] and in test [18] were -1.95% and 1.58% (inactive), respectively. For the same compound, the activation in [19] is 5.33% (inactive).
